GLP1R cytotox = cytotoxic in the GLP-1 receptor inverse agonist counter-screen | HEK293 cAMP-luciferase reporter cells, luminescence, 24 h | Potency, µM (series often up to 38.3 µM), without a hit: at the top dose activity change, negative = inhibition, most hits filed as inhibitors | 0.13% of 410,000 active | AID 624418;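 also: loss of luciferase light is scored as toxicity; % is scaled to controls: 0 for no effect and ±100 for the full control effect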
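Here, cytotoxicity is scored as loss of luminescence. The MLSMR collection was tested on cells seeded in medium containing 10% Nu serum, with a 24 hr compound exposure preceded by 12 hours of culture.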
GLP1R ag = activates the human GLP-1 receptor; P43220; HEK293 GLP-1R CRE-luciferase, luminescence, 4-6 h; cells express a hypersensitive GLP-1R form; Potency, µM (series often up to 45.6 µM), for the others: at the top dose activation, actives largely listed as activators; 0.007% of 380,000 active; AID 624172; also: % of control where 0% means no effect
RORg inh = inhibitors of mouse ROR gamma transcriptional activity; Potency, µM (series often up to 53.6 µM), inactives show top-dose activity change, negative = inhibition, actives largely listed as inhibitors; Drosophila S2 Gal4-RORgamma UAS-luciferase reporter, 20 h; 5.4% of 310,000 active; P51450; also: % is scaled to controls: 0 for no effect and ±100 for the full control effect; nearly all actives have a fitted effect of over 60% in size
Target sequence (P51450 whole entry, looked up, the tested form may be a part): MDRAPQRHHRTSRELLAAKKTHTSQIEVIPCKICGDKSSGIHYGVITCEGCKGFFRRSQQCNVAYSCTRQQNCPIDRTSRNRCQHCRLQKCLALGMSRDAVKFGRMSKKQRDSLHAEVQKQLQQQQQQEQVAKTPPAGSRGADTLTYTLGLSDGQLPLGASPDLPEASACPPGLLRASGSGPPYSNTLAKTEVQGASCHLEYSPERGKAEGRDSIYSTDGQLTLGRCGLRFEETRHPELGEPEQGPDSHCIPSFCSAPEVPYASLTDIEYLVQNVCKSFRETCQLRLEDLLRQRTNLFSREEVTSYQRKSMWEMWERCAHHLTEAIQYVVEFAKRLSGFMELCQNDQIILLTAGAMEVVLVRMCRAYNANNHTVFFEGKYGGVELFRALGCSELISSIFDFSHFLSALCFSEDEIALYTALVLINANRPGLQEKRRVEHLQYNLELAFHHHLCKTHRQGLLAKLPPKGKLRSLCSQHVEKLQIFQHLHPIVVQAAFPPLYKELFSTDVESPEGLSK
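ROR gamma transcriptional activity was tracked as Gal4-UAS luciferase output in stably transfected Drosophila Schneider cells, with compound added 1 hr before 700 uM copper sulfate induction and a 20 hr ambient-temperature incubation.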
VP16 counter = Gal4-VP16 reporter inhibition counter-screen. Potency, µM (doses to about 53.6 µM), inactives show at the highest dose activity, negative = inhibition, actives largely listed as inhibitors. Drosophila S2 Gal4-VP16 UAS-luciferase, luminescence, 20 h. 3.5% of 310,000 active;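 also: Gal4-VP16 expression switched on by copper sulfate through the metallothionein promoter; % is scaled to controls: 0 for no effect and ±100 for the full control effect; nearly all actives have a fitted effect of over 50% in size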
GLP-1R inv ag = inverse agonists of human GLP-1 receptor; 1.6% of 410,000 active; P43220; AID 624417; Potency, µM (doses to about 38.3 µM), for inactives: at the top dose activity change, negative = inhibition, hits mostly inhibitors; HEK293 GLP-1R CRE-luciferase, luminescence, 24 h; GLP-1R form is constitutively active; also: % is scaled to controls: 0 for no effect and ±100 for the full control effect; nearly all actives have a fitted effect of over 55% in size
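Cells are plated, allowed 12 hours at 37 deg C, then treated with compounds for 24 hr before luciferase detection reagent is added and luminescence is read after 12 min at room temperature. The HEK293 line carries constitutively active GLP-1R with a cAMP-responsive reporter.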
* marks the source's active call; other numbers are inactive results; ? = inconclusive; . = not tested or not shown; [ ] = another dose, or the depositor's remark. An excerpt weighted towards active compounds, which were near 5.9% of everything screened. Calls follow the shape of the dose curve; as a rule, active = well fitted curve in the direction sought with a large enough effect; inconclusive = small, poorly fitted or top-dose-only effect, or another doubt; inactive = no such curve, though single readings can be large; an effect the other way counts as inactive or inconclusive. Potency is read from the fitted curve at half-maximal effect.

SMILES	GLP1R cytotox	GLP1R ag	RORg inh	VP16 counter	GLP-1R inv ag
CCOC(=O)c1ccc(N2C(=O)c3[nH]nc(-c4ccc(C)cc4)c3C2c2ccc(O)cc2)cc1 (centres undefined)	?	0%	.	.	?
Cc1cc2ccccc2n1-c1ccc(C(=O)N2CCC(C(=O)NCc3ccc(F)cc3)CC2)s1	-20%	.	.	.	?
CC(C)Oc1ccccc1C1CC(=O)Nc2cc3c(cc21)OCO3 (centres undefined)	-31%	19%	?	13µM*	0%
CC(C)CCNC(=O)C(c1ccco1)N(Cc1ccc(F)cc1)C(=O)c1snc(C(N)=O)c1N (centres undefined)	1%	-3%	?	-20%	3.5µM*
CN1CCN(c2ccc(NC(=O)COc3ccc4ccccc4c3)cc2)CC1	-7%	21%	-8%	?	7.1µM*
CCC(Sc1nc2ncccc2o1)C(=O)Nc1cccc(C)c1 (centres undefined)	-7%	.	.	.	3%
O=C(NC1=NCCS1)c1ccc([N+](=O)[O-])cc1Cl	13%[7.66 µM]	4%	-41%	0%	9%[7.66 µM]
COc1ccc(S(=O)(=O)Nc2ccc3c(c2)OCO3)cc1OC	0%	0%	?	3%	0%
OC(CNCCc1ccc(C(F)(F)F)cc1)COc1ccc2ccccc2c1 (centres undefined)	?	-22%	16µM*	11µM*	0%
c1ccc2nc(-c3ccc(N4CCOCC4)cc3)ccc2c1	5%	-9%	1.4µM*	1.3µM*	-23%
CCOc1cc(C)c(S(=O)(=O)NC2CCCCC2)cc1C	10%	4%	4%	11µM*	?
Cc1cc(C(=O)Nc2c(C)nc3ccccn3c2=O)ccc1[N+](=O)[O-]	2%	.	.	.	1%
CCCCNc1nc(C)c(C(C)=O)cc1C#N	-3%	18%	-2%	20%	23%
O=C(Cn1c(=S)[nH]c2ccccc21)c1ccccc1	48%	1%	10µM*	?	-21%
Cc1ccccc1CSc1nc2cccnc2n1Cc1ccc(C(=O)NCCc2cccs2)cc1	-3%	.	.	.	-19%
O=C(CCl)N1CCCC1c1ccc2c(c1)OCCO2 (centres undefined)	-5%	-3%	4.5µM*	?	?
Clc1ccc(-c2nc3ccccn3c2CN2CCCCC2)cc1	?	9%	18µM*	-5%	10µM*
COc1cccc(NC(=O)c2nnn(Cc3ccc(OC)c(Br)c3)c2N)c1	-10%	1%	.	.	-1%
COc1ccc(C(=O)NC(=S)Nc2cccnc2)cc1Cl	0%	-1%	10µM*	-8%	-4%
COc1ccc2c(c1)C(=O)[C@H](OC(=O)N[C@H](C)C1CCCCC1)[C@@H](c1ccc(OC)c(Br)c1)O2	.	.	-12%	-2%	.
O=C(CSc1nnc(-c2ccco2)o1)c1ccc([N+](=O)[O-])cc1	-15%	-4%	0.79µM*	0.89µM*	22%
Cc1ccc(OCc2nc3ccccc3n2CCOc2ccc(Cl)cc2)cc1	5%	.	.	.	?
O=C(Nc1c2c(nn1-c1ccc(Cl)cc1)CS(=O)(=O)C2)c1cccc(F)c1	-11%	3%	.	.	-6%
CC1(C)CC(C(CCN(Cc2ccccc2)C(=O)c2ccco2)c2ccc(F)cc2)CCO1 (centres undefined)	?	-29%	?	?	7.9µM*
Cc1cccc(CNc2cc(-c3cccc(C#N)c3)ncn2)c1	.	.	-24%	13µM*	.
CC(=O)Nc1ccc(NC(=O)CCN2C(=O)c3ccccc3C2=O)cc1	0%	-5%	-12%[1.91 µM]	-20%	3%
CCC1=NN(C(=O)COc2ccccc2)C(O)(c2ccc(Br)cc2)C1 (centres undefined)	-21%	15%	-12%	-12%	?
COCc1nnc(NC(=O)CSc2ccccc2)s1	2%	0%	?	-27%	-5%
CCOC(=O)N1CCC(n2c(=S)[nH]c3cc(OC)c(OC)cc3c2=O)CC1	2%	-12%	?	11µM*	0%

Source: PubChem (National Center for Advancing Translational Sciences (NCATS))
